Test results: PubChem BioAssay (NCATS)
Inconclusive results are not listed. A call without a number means that no potency is given here. Calls of active or inactive are those of the source. Calls follow the shape of the dose curve; as a rule, active = well fitted inhibition curve with a large enough effect; inconclusive = small, poorly fitted or top-dose-only effect; inactive = flat fitted curve, though single readings scatter.

Each molecule was assayed against Calcium and integrin-binding protein 1 (Homo sapiens) (UniProt Q99828) (assay: Primary qHTS for Identification of Calcium Integrin Binding Protein 1 (CIB1) Competitor (AID 1508620; also: top concentration of the series differs between compounds)). Conditions: CIB1-GST / FITC-alphaIIb peptide fluorescence polarization; series mostly up to 57.7 µM.
Summary of the method: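 Fluorescence polarization competition: GST-tagged CIB1 (1 uM final) preincubated with compound 15 min at room temperature, then FITC-labelled alphaIIb peptide (100 nM final) added. After 15 min at room temperature, polarization read at Ex 480/Em 540.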

Chain of Calcium and integrin-binding protein 1 (Homo sapiens) (Q99828 whole entry, looked up): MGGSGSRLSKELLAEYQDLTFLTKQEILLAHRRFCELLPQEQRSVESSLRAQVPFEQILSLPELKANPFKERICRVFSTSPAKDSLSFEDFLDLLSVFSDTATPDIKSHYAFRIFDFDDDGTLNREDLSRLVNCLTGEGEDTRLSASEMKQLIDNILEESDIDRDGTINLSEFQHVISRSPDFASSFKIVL

Molecule | Potency
C[C@H](/C=C/[C@@]1(O)[C@H](C)CC(=O)CC1(C)C)O[C@@H]1O[C@H](CO[C@@H]2OC[C@@H](O)[C@H](O)[C@H]2O)[C@@H](O)[C@H](O)[C@H]1O | inactive
OC[C@H]1O[C@@H](OCCc2ccccc2)[C@H](O[C@@H]2OC[C@@H](O)[C@H](O)[C@H]2O)[C@@H](O)[C@@H]1O | inactive
CC1=CC(=O)[C@]2(O[C@@H]3O[C@@H](C)[C@H](O)[C@@H](O)[C@H]3O)C=CO[C@@H](O[C@@H]3O[C@H](CO)[C@@H](O)[C@H](O)[C@H]3O)[C@H]12 | inactive
C=C1C(O)CC2C(C(=O)O)=COC(OC3OC(CO)C(O)C(O)C3OC(=O)/C=C\c3ccc(O)cc3)C12 (stereo not drawn) | inactive
O=C1C[C@@]2(C(=O)N1)C(=O)N(Cc1ccc(Br)cc1F)C(=O)c1cccn12 | inactive
C[C@@H]1O[C@@H](O[C@H]2[C@H](O)[C@@H](O)[C@H](OC[C@H]3O[C@@H](OC(=O)[C@]45CCC(C)(C)C[C@H]4C4=CCC6[C@@]7(C)C[C@@H](O)[C@H](O)[C@@](C)(CO)C7[C@H](O)C[C@@]6(C)[C@]4(C)CC5)[C@H](O)[C@@H](O)[C@@H]3O)O[C@@H]2CO)[C@H](O)[C@H](O)[C@H]1O (stereo partly drawn) | inactive
CC/C=C/C(O)C(O)C1=C(C)C(=O)C2(O1)C(=O)NC(OC)(C(=O)c1ccccc1)C2O (stereo not drawn) | inactive
C=CC(C)(O)CC/C=C(\C)C(=O)O[C@@H]1[C@@H](O)[C@H](OC(C)(C=C)CC/C=C(\C)C(=O)O)O[C@H](CO)[C@H]1OC(=O)/C(C)=C/CCC(C)(O)C=C (stereo partly drawn) | inactive
H-DPPDPDRFYGMM-NH2 | inactive
CC(=O)O[C@@H]1[C@H](OC(C)=O)C[C@@]2(C)C(CC[C@@H](C)[C@]23Cc2c(O)cc4c(c2O3)CN([C@@H](CCC(=O)O)C(=O)O)C4=O)C1(C)C (stereo partly drawn) | inactive
C=C1CCC2C(C)(C(=O)O)CCCC2(C)C1CC/C(C)=C\CO (stereo not drawn) | inactive
CC1C(O)C(O)C2C(C(=O)OCCc3ccc(O)cc3)=COC(O[C@@H]3O[C@H](CO)[C@@H](O)[C@H](O)[C@H]3O)C12 (stereo partly drawn) | inactive
C/C(=C\C(=O)C[C@@]12C(=O)O[C@]3(C)CC[C@H]1C[C@H]23)C(N)=O | inactive
